An excerpt weighted towards active compounds, which were near 1.1% of everything screened.
LAP4-GFP MLPCN: modulators of LAP4-GFP expression in yeast, primary screen, S. cerevisiae, multiplex flow cytometry, MLPCN library | 3 h; median GFP as percent of DMSO wells | actives 0.34% (n = 320,000) | AID 2023, 2009 | GFP response vs DMSO, % at 10 µM;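 active = GFP response vs DMSO above a set limit, about the screen mean plus 3 SD, cut at about 150% in these data; inconclusive = under 70 cell events counted for the yeast strain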
MEP2 TOR yeast: modulators of MEP2-GFP levels in yeast, primary screen, S. cerevisiae, multiplex flow cytometry, MLPCN library. S. cerevisiae MEP2-GFP strain, 3 h; 100% = DMSO control level. GFP response vs DMSO, % at 10 µM. actives 0.51% (n = 330,000);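 active = GFP response versus DMSO above a set limit, roughly screen mean plus 3 SD, cut at about 180% in these data; inconclusive = fewer than 70 cells counted for a yeast strain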;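 note: median GFP fluorescence of the barcode-gated MEP2-GFP cells per well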
VLA-4 inh: inhibition in human VLA-4 binding assay, primary screen, VLA-4 allosteric modulator project, MLPCN library, flow cytometry, VLA-4 expressing cells | Integrin alpha-4 (Homo sapiens), P13612 | ligand binding flow cytometry | actives 0.2% (n = 330,000) | inhibition, % (about 7 µM as worked out from the volumes in the protocol); in the data active = inhibition above about 50%
CIT2-GFP yeast: modulators of CIT2-GFP expression in yeast, primary screen, S. cerevisiae, GFP fusion, multiplex flow cytometry, MLPCN library. S. cerevisiae CIT2-GFP strain, 3 h; 100 means same as DMSO wells. GFP response vs DMSO, % at 10 µM. actives 0.065% (n = 320,000);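 active = GFP response relative to DMSO above a set limit, near the screen mean plus 3 SD, cut at about 150% in these data; inconclusive = Fewer than 70 cells measured for a yeast strain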;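 note: ratio of well median GFP fluorescence to mean of DMSO wells on the plate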
RPL19A-GFP yeast: RPL19A-GFP expression modulators in yeast, primary screen, cell-based, S. cerevisiae, multiplex flow cytometry, MLPCN; S. cerevisiae RPL19A-GFP strain, 3 h; active compounds read low; percent response vs DMSO, % at 10 µM; actives 0.3% (n = 330,000); AID 2025, 2009;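 active = percent response vs DMSO below 50%; inconclusive = fewer than 70 events counted for the yeast strain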;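 note: median channel GFP fluorescence of the barcoded RPL19A-GFP strain; lower means less RPL19A-GFP as with rapamycin TOR inhibition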
AGP1-GFP MLPCN: modulators of AGP1-GFP expression in yeast TOR pathway, primary screen, cell-based, multiplex flow cytometry, S. cerevisiae, MLPCN library. 3 h; GFP as percent of DMSO wells. GFP response vs DMSO, % at 10 µM. actives 0.02% (n = 320,000). AID 2066, 2009;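 active = GFP response relative to DMSO above a set limit, near screen average plus 3 SD, cut at about 150% in these data; inconclusive = fewer than 70 cells counted for the yeast strain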;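 note: median GFP channel fluorescence of the gated AGP1 strain per well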
A number is an active result; - = inactive; ? = inconclusive; [ ] = remark or other dose.

SMILES	LAP4-GFP MLPCN	MEP2 TOR yeast	VLA-4 inh	CIT2-GFP yeast	RPL19A-GFP yeast	AGP1-GFP MLPCN
COc1ccccc1NC(=O)c1ccc(-n2ccnc2)c([N+](=O)[O-])c1	-	206.5[may fluoresce violet]	-	?	-	?
COc1ccc(NC(=O)[C@@H](NS(=O)(=O)c2cccc(Cl)c2)C(C)C)cc1S(=O)(=O)N1CCOCC1	-	-	-	-	-	-
CCCCC1OC23CCCCC2C(C#N)(C#N)C1(C#N)C(=N)O3 (stereo not drawn)	-	-	-	-	-	-
COc1ccc(C(=O)NCCS(=O)(=O)N2CCc3ccccc3C2)cc1	-	-	-	-	-	-
O=C1/C(=C/c2ccco2)SC(=S)N1C1CCS(=O)(=O)C1 (stereo not drawn)	?	?	-	?	16.5[may fluoresce violet]	?
CSc1cccc(NC(=O)c2cc(S(=O)(=O)N3CCc4ccccc43)cn2C)c1	-	-	-	-	-	-
COC(=O)c1cc2c(=O)c3ccccc3oc2nc1/C=C/N(C)C	189.9[may fluoresce violet]	571.8[may fluoresce violet]	-	?	-	-
Oc1c(C(c2cccs2)N2CCN(c3ccccc3)CC2)ccc2cccnc12 (stereo not drawn)	209	-	-	-	-	-
O=C(CCC(=O)Nc1ccccc1Cl)NNC(=O)C1CCCCC1	-	-	-	-	-	-
O=C(c1cccc(Cl)c1)N1CCC(N2CCC(C(=O)N3CCOCC3)CC2)CC1	-	-	-	-	-	-
Cc1ccc(C)c(N=Nc2ccc(O)c3ncccc23)c1	-	-	-	-	-	-
COc1ccc(CC(=O)NCc2ccccn2)cc1OC	-	269	-	-	-	-
CN1CCN(c2ccc([N+](=O)[O-])cc2S(=O)(=O)N2CCOCC2)CC1	-	-	-	-	-	-
COc1ccc(CNC(=O)C(CC(C)C)NC(=O)c2ccccc2C)cc1 (stereo not drawn)	-	200[may fluoresce violet]	-	?	-	-
CC(OC(=O)c1ccccc1CCc1ccccc1)C(N)=O (stereo not drawn)	-	373[may fluoresce violet]	-	?	22[may fluoresce violet]	?
O=C(c1cccc([N+](=O)[O-])c1)N1CCN(c2ccc(Cl)cc2)CC1	-	-	-	-	-	-
O=C1c2ccsc2SCCN1Cc1ccc(Cl)cc1	174.7	-	-	-	-	-
CC(=O)Oc1ccc2c(=O)c(/C=N/c3cc(=O)[nH]c(=S)[nH]3)coc2c1	-	903[may fluoresce violet]	-	?	46[may fluoresce violet]	-
COc1ccc(S(=O)(=O)NCC2CCCN(C(=O)CCC(F)(F)F)C2)cc1 (stereo not drawn)	-	-	-	-	-	-
Brc1ccc(-c2ccc(/C=N/Nc3nc4ccccc4[nH]3)o2)cc1	-	-	-	?	38.6[may fluoresce violet]	?
Nc1nc(NCc2ccccc2)nc(Nc2ccc(F)cc2)c1[N+](=O)[O-]	-	-	-	-	-	-
Cn1c(C(=O)NCCN2CCOCC2)cc2c(=O)n3ccccc3nc21	-	263.0[may fluoresce violet]	-	?	45.9[may fluoresce violet]	?
COc1ccc(C)cc1NC(=O)C/C(C)=N/NC(=O)Cc1cccc2ccccc12	-	?	-	?	35[may fluoresce violet]	?
COC(=O)c1cc(S(=O)(=O)Nc2nn(C)c3ccccc23)oc1C	156	-	-	-	-	-
COc1ccc(-c2noc(CNC(=O)CCN3C(=O)[C@H]4CC=CC[C@H]4C3=O)n2)cc1	-	-	-	-	-	-
CCOC(=O)C(=CNNc1ccccc1)C(=O)OCC	171.0	-	-	-	-	-
Cc1cc(NC(=O)CSc2nnnn2-c2ccccc2F)no1	-	255.5[may fluoresce violet]	-	?	-	-
Cc1cccn2c(=O)c3cc(C(=O)NCc4ccc(F)cc4)c(=N)n(CC4CCCO4)c3nc12 (stereo not drawn)	-	-	-	-	-	-
